From PubChem BioAssay AID1159580 (chemical genetic matrix, 2015)
The whole screen tested about 5,500 compounds, of which about 2,000 (36%) were called active. Another 18% or so got no clear call; they are omitted. Cut-off read from the data, not from the text of the source: active = normalized growth mostly below about 0.91 (no sharp cut-off); inconclusive = no clear call, values can overlap the other calls; inactive = mostly above about 0.92. The list shows a part of the results.

Test: chemical genetic growth profiling, strain panel (AID 1159580);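 note: tested at 20 µM; growth read once vehicle control cultures reached saturation at 30 °C; 1 = growth at the plate median or of vehicle wells; lower values mean less growth of the strain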
Conditions: growth OD

Measured: normalized growth

CC(C)NC[C@H](O)COc1cccc2ccccc12
inactive: S. cerevisiae deletion strains, locus YJR066W, strain TOR1, active compounds read low 0.996 | S. cerevisiae deletion strains, locus YKL009W, strain mrt4, active compounds read low 1.03 | S. cerevisiae deletion strains, locus YKL068W, active compounds read low 1.01 | S. cerevisiae deletion strains, locus YKL085W, strain MDH1 (second series), active compounds read low 0.999 | S. cerevisiae deletion strains, locus YKL085W, strain MDH1, active compounds read low 0.999 | S. cerevisiae deletion strains, locus YKL160W, strain elf1, active compounds read low 0.992 | S. cerevisiae deletion strains, locus YKR001C, strain vps1, active compounds read low 1.04 | S. cerevisiae deletion strains, locus YKR026C, strain gcn3, active compounds read low 0.978 | S. cerevisiae deletion strains, locus YKR091W, strain srl3, active compounds read low 0.99 | S. cerevisiae deletion strains, locus YLL001W, strain dnm1, active compounds read low 0.98 | S. cerevisiae deletion strains, locus YLL026W, active compounds read low 0.98 | S. cerevisiae deletion strains, locus YLL041C, strain sdh2, active compounds read low 0.997 | S. cerevisiae deletion strains, locus YLR027C, strain aat2, active compounds read low 0.987 | S. cerevisiae deletion strains, locus YLR039C, strain RIC1, active compounds read low 1.05 | S. cerevisiae deletion strains, locus YLR058C, strain SHM2, active compounds read low 1.01 | S. cerevisiae deletion strains, locus YLR102C, strain apc9, active compounds read low 1.02 | S. cerevisiae deletion strains, locus YLR113W, strain HOG1, active compounds read low 1 | S. cerevisiae deletion strains, locus YLR221C, strain rsa3, active compounds read low 0.991 | S. cerevisiae deletion strains, locus YLR258W, strain gsy2, active compounds read low 0.985 | S. cerevisiae deletion strains, locus YLR262C, strain YPT6 (second series), active compounds read low 0.974 | S. cerevisiae deletion strains, locus YLR262C, strain YPT6, active compounds read low 1.02 | S. cerevisiae deletion strains, locus YLR268W, strain sec22, active compounds read low 1.01 | S. cerevisiae deletion strains, locus YLR320W, strain mms22, active compounds read low 0.973 | S. cerevisiae deletion strains, locus YLR330W, strain CHS5, active compounds read low 1.01 | S. cerevisiae deletion strains, locus YLR342W, strain FKS1 (second series), active compounds read low 0.963 | S. cerevisiae deletion strains, locus YLR342W, strain FKS1, active compounds read low 0.986 | S. cerevisiae deletion strains, locus YLR357W, strain rsc2, active compounds read low 0.978 | S. cerevisiae deletion strains, locus YLR370C, strain arc18, active compounds read low 0.999 | S. cerevisiae deletion strains, locus YLR371W, strain rom2, active compounds read low 1.03 | S. cerevisiae deletion strains, locus YLR384C, strain iki3, active compounds read low 0.963 | S. cerevisiae deletion strains, locus YLR418C, strain cdc73, active compounds read low 1.02 | S. cerevisiae deletion strains, locus YML016C, strain PPZ1, active compounds read low 1 | S. cerevisiae deletion strains, locus YML032C, strain rad52, active compounds read low 0.997 | S. cerevisiae deletion strains, locus YML120C, strain ndi1, active compounds read low 1 | S. cerevisiae deletion strains, locus YML124C, strain tub3, active compounds read low 1.02 | S. cerevisiae deletion strains, locus YMR058W, strain fet3, active compounds read low 0.995 | S. cerevisiae deletion strains, locus YMR078C, strain ctf18, active compounds read low 1.03 | S. cerevisiae deletion strains, locus YMR125W, strain sto1, active compounds read low 0.966 | S. cerevisiae deletion strains, locus YMR129W, active compounds read low 0.988 | S. cerevisiae deletion strains, locus YMR205C, strain PFK2, active compounds read low 0.971 | S. cerevisiae deletion strains, locus YMR223W, strain ubp8, active compounds read low 1.06 | S. cerevisiae deletion strains, locus YMR231W, strain pep5, active compounds read low 0.988 | S. cerevisiae deletion strains, locus YMR263W, strain SAP30, active compounds read low 1.01 | S. cerevisiae deletion strains, locus YMR307W, strain GAS1, active compounds read low 1.06 | S. cerevisiae deletion strains, locus YNL067W, strain RPL9B, active compounds read low 1.03 | S. cerevisiae deletion strains, locus YNL071W, strain lat1, active compounds read low 0.997 | S. cerevisiae deletion strains, locus YNL183C, strain NPR1, active compounds read low 0.995 | S. cerevisiae deletion strains, locus YNL209W, strain ssb2, active compounds read low 0.987 | S. cerevisiae deletion strains, locus YNL233W, strain BNI4, active compounds read low 1.02 | S. cerevisiae deletion strains, locus YNL248C, strain rpa49, active compounds read low 0.989 | S. cerevisiae deletion strains, locus YNL250W, strain rad50, active compounds read low 1.04 | S. cerevisiae deletion strains, locus YNL271C, strain bni1, active compounds read low 1.02 | S. cerevisiae deletion strains, locus YNL298W, strain CLA4, active compounds read low 1.01 | S. cerevisiae deletion strains, locus YNL307C, strain MCK1, active compounds read low 1.02 | S. cerevisiae deletion strains, locus YNL322C, strain KRE1 (second series), active compounds read low 0.977 | S. cerevisiae deletion strains, locus YNL322C, strain KRE1, active compounds read low 1.01 | S. cerevisiae deletion strains, locus YNR049C, strain mso1, active compounds read low 0.989 | S. cerevisiae deletion strains, locus YNR052C, strain pop2, active compounds read low 1.01 | S. cerevisiae deletion strains, locus YOL012C, strain htz1 0.826 | S. cerevisiae deletion strains, locus YOL147C, strain pex11, active compounds read low 1.02 | S. cerevisiae deletion strains, locus YOR001W, strain rrp6, active compounds read low 0.994 | S. cerevisiae deletion strains, locus YOR061W, strain CKA2, active compounds read low 1 | S. cerevisiae deletion strains, locus YOR069W, strain VPS5, active compounds read low 1.01 | S. cerevisiae deletion strains, locus YOR070C, strain gyp1, active compounds read low 0.998 | S. cerevisiae deletion strains, locus YOR080W, strain dia2, active compounds read low 0.977 | S. cerevisiae deletion strains, locus YOR083W, strain WHI5, active compounds read low 1.01 | S. cerevisiae deletion strains, locus YOR106W, strain vam3, active compounds read low 0.997 | S. cerevisiae deletion strains, locus YOR136W, strain idh2, active compounds read low 1.03 | S. cerevisiae deletion strains, locus YOR144C, strain elg1, active compounds read low 1.02 | S. cerevisiae deletion strains, locus YOR184W, strain ser1, active compounds read low 1.03 | S. cerevisiae deletion strains, locus YOR231W, strain MKK1, active compounds read low 1.02 | S. cerevisiae deletion strains, locus YOR265W, strain rbl2, active compounds read low 0.988 | S. cerevisiae deletion strains, locus YOR270C, strain vph1, active compounds read low 1.03 | S. cerevisiae deletion strains, locus YOR290C, strain snf2, active compounds read low 0.988 | S. cerevisiae deletion strains, locus YOR316C, strain cot1, active compounds read low 1.03 | S. cerevisiae deletion strains, locus YPL051W, strain arl3, active compounds read low 0.993 | S. cerevisiae deletion strains, locus YPL055C, strain LGE1, active compounds read low 1.02 | S. cerevisiae deletion strains, locus YPL078C, strain atp4, active compounds read low 1.01 | S. cerevisiae deletion strains, locus YPL106C, strain sse1, active compounds read low 0.98 | S. cerevisiae deletion strains, locus YPL240C, strain hsp82, active compounds read low 0.999 | S. cerevisiae deletion strains, locus YPL241C, strain CIN2, active compounds read low 1.01 | S. cerevisiae deletion strains, locus YPL256C, strain CLN2, active compounds read low 1.07 | S. cerevisiae deletion strains, locus YPR119W, strain clb2, active compounds read low 1.03 | S. cerevisiae deletion strains, locus YPR141C, strain kar3, active compounds read low 1.02 | S. cerevisiae deletion strains, locus YPR163C, strain tif3, active compounds read low 1.02 | S. cerevisiae deletion strains, locus YPR167C, strain met16, active compounds read low 1.03 | S. cerevisiae deletion strains, strain wtn01, active compounds read low 1.01 | S. cerevisiae strains, strain wild type, active compounds read low 1.01
